Among the targets are RRP12; RSF1; RPS6KA5; RSPH9; RTTN; RYR2; SASH1; SCGB1D4; SEZ6L; SH3YL1; SIRT7; SIX1; SIRT4; SIRPD.
Common to all, as to test: pooled miR-30 sensor sort-seq; sequence = guide strand
Holding throughout (conditions): shRNA

The results in this text go back to the OligoGym collection.
Further: reference of the scale not given here.

TAGATCTTAGATTCCACTGTGC: the sensor-assay potency score (higher = more potent) with RRP12 was 0.564.

For the sequence TTCTTTTCTTTCTTCATCCAAA, the sensor-assay potency score (higher = more potent) in the test with RSF1 was -0.992.

The sequence TATTTCTTTACCACGTCGCAAA gave a sensor-assay potency score (higher = more potent) in the test with RSF1 of -1.15.

TTTTTATGCACACACTTTCGAC: in the test with RPS6KA5, the sensor-assay potency score (higher = more potent) is -1.13.

TAGAATTTGTATCTTTCTCTGA yielded a sensor-assay potency score (higher = more potent) with RSF1 of 0.105.

For TAACTTCACAGCATCGACTGTC, the sensor-assay potency score (higher = more potent) with RRP12 turned out to be 0.541.

Consider TTCTTTTGGTACTTCTCCGTTG, for which the sensor-assay potency score (higher = more potent) with RSF1 was -0.632.

In the case of TATGTAACTTCACAGCATCGAC, the sensor-assay potency score (higher = more potent) with RRP12 was -0.864.

TTGTAAATCATTCTCACTGGGA returned a sensor-assay potency score (higher = more potent) in the test with RRP12 of 0.0361.

Sequence TTGAGCTCTGCTGACAGGGTGC registered a sensor-assay potency score (higher = more potent) with RRP12 of -0.0342.

For the sequence TAATTCATCTCGAATGACTGGC, the sensor-assay potency score (higher = more potent) with RPS6KA5 came out at 0.637.

Turning to TTCACCTTCATTCACCTTCTGC, the sensor-assay potency score (higher = more potent) with RSPH9 was -0.502.

TTCAGGAGTAACTTCAACCAAA gave a sensor-assay potency score (higher = more potent) in the test with RTTN of -0.732.

On to TTGTATTTGCTCATCTCTGTTA, for which the sensor-assay potency score (higher = more potent) with RTTN is -0.347.

Take TTCAGTGTGAACATCATGGTGT: the sensor-assay potency score (higher = more potent) with RYR2 was determined as 0.656.

TTGCAGTCCACAACCAGCCAAA: the sensor-assay potency score (higher = more potent) with RYR2 was -1.35.

Sequence TAGCTTTCCGAGTCTTGCCGTT showed a sensor-assay potency score (higher = more potent) with SASH1 of -0.384.

As to TTCACTTCCAACTTGGCTGCAA, the sensor-assay potency score (higher = more potent) with SCGB1D4 amounted to 1.11.

As to TTGGTATCCATTTTCAGGCAGC, in the test with SEZ6L, the sensor-assay potency score (higher = more potent) is -0.526.

Sequence TAATTTTCTCACAAAATGGGGG registered a sensor-assay potency score (higher = more potent) with SEZ6L of -0.33.

TTATATTCATTTCTGTTGCTTT registered a sensor-assay potency score (higher = more potent) in the test with SH3YL1 of -0.121.

In the test with SIRT7, TAACGCTTCTCCCTTTCTGAAG registered a sensor-assay potency score (higher = more potent) of -1.56.

Sequence TTCTATTTACAAGTGTCCCTAG returned a sensor-assay potency score (higher = more potent) with SIX1 of 0.0217.

In the case of ATGTTCAGTATTGCAATCGGGA, the sensor-assay potency score (higher = more potent) in the test with SIRT4 was -1.33.

As to TTGTTTTCGGTGTTCTCCCTTT, in the test with SIX1, the sensor-assay potency score (higher = more potent) is -0.196.

The sequence TACTCCTTGATAGCTCTTCCTT returned a sensor-assay potency score (higher = more potent) with SIRPD of -0.857.

Consider TGGGTACTTCTTTAGAACCTTC, for which the sensor-assay potency score (higher = more potent) with SIRT7 is -0.762.

On to AACAACTCCAGAAACAAGCTGC, for which, in the test with SIX1, the sensor-assay potency score (higher = more potent) was -0.198.

Regarding TTCTTTAGAACCTTCAGGCTGG, the sensor-assay potency score (higher = more potent) with SIRT7 turned out to be 0.828.

Consider TTTGTTATTTACTTGTACGTTC, for which the sensor-assay potency score (higher = more potent) in the test with SIRPD amounted to 0.326.

As to TTCTTGTGCAGGTGGTCGCAGG, the sensor-assay potency score (higher = more potent) with SIX1 is -1.02.

In the test with SIRT4, TTGAACGCAGGTTGGGACCTGA had a sensor-assay potency score (higher = more potent) of 0.0552.

Take TTGTGCACAAAATCAACCTTGT: the sensor-assay potency score (higher = more potent) in the test with SIRT4 worked out at 0.469.

With TTAAGCTTGAGATCGCTGTTGG, in the test with SIX1, the sensor-assay potency score (higher = more potent) worked out at 0.117.

For TTCTGAAGCAGTGTCCACACTC, the sensor-assay potency score (higher = more potent) with SIRT7 is -0.449.

In the test with SIX1, TTCTGAGCTGGACATGAGCGGC gave a sensor-assay potency score (higher = more potent) of -1.35.

On to TCCGTCACATCGAACACCCGCA, for which, in the test with SIRT7, the sensor-assay potency score (higher = more potent) is -0.639.

Turning to TTTATGCGCAAACAACTCCAGA, the sensor-assay potency score (higher = more potent) with SIX1 is -1.43.

In the test with SIX1, TTGAGTACGCTCTCGTTCTTGT returned a sensor-assay potency score (higher = more potent) of -0.00831.

Regarding TTCAATGTACATGTTCCCGTGG, in the test with SIRT7, the sensor-assay potency score (higher = more potent) turned out to be 0.307.

TGAACCACAAGACAGGTCCATT: the sensor-assay potency score (higher = more potent) in the test with SIRPD is -1.29.

Consider TTACTCTGGGAAAGTTACCTTG, for which the sensor-assay potency score (higher = more potent) in the test with SIRPD was -0.709.

In the case of TTTTGCTGACCTGAAAGTCAAC, the sensor-assay potency score (higher = more potent) with SIRT4 is -1.46.

TGAAGCAGTGTCCACACTCCAT displayed a sensor-assay potency score (higher = more potent) in the test with SIRT7 of -1.07.

In turn, TTAATTTCCGGTTTGGCCCTGT returned a sensor-assay potency score (higher = more potent) in the test with SIRPD of 0.897.

With TATTGCAATCGGGAGCTTCTTC, the sensor-assay potency score (higher = more potent) with SIRT4 is -0.488.

ATGACGTCATCACACTTCCCAT registered a sensor-assay potency score (higher = more potent) in the test with SIRT7 of -1.31.

Regarding TTCTGCACAGCGACTTCCGACT, in the test with SIRT7, the sensor-assay potency score (higher = more potent) is -1.07.

Sequence TTTCTATTTACAAGTGTCCCTA registered a sensor-assay potency score (higher = more potent) with SIX1 of -0.676.

Consider TTTTTCTGACCTGTAGTCTGGT, for which, in the test with SIRT4, the sensor-assay potency score (higher = more potent) came out at 0.35.

In turn, TTCTTCACCAGCACGCAGGGGA displayed a sensor-assay potency score (higher = more potent) in the test with SIRT7 of -0.0799.

ATACCTGCAAGGATGATCCCAC came in with a sensor-assay potency score (higher = more potent) in the test with SIRT4 of 0.445.

On to TACAAGTGTCCCTAGTCGCTGC, for which, in the test with SIX1, the sensor-assay potency score (higher = more potent) came to 0.379.

As for TTTCTGACCTGTAGTCTGGTAT, the sensor-assay potency score (higher = more potent) in the test with SIRT4 is -0.224.

In the case of ATATTTGTGAAAGTCCACCATT, the sensor-assay potency score (higher = more potent) with SIX1 is -0.953.

As to TTCTCCTTGAAGCAGTAGCTGG, the sensor-assay potency score (higher = more potent) with SIX1 is -1.4.

TTGGTCATGCACCAGAGGCGTG displayed a sensor-assay potency score (higher = more potent) with SIRT7 of -1.42.

For TTTTCTGACCTGTAGTCTGGTA, in the test with SIRT4, the sensor-assay potency score (higher = more potent) is -0.377.

In the test with SIRT7, TAGACGACCAAGTATTTGGCGT showed a sensor-assay potency score (higher = more potent) of -0.403.

In the test with SIRT4, TTCTTTTACACGCTTGTGCACA showed a sensor-assay potency score (higher = more potent) of -0.806.
